Values without a mark were called inactive.
Test system: MV4-11
Assay: CellTox Green cytotoxicity fluorescence relative to DMSO vehicle (fold of vehicle RFU); higher = more cell death (loss of membrane integrity), active = 2 or more
Method: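 Paediatric AML cell lines (MV4-11, CMK, Kasumi-1; 4x10^4 cells/well, 96-well) treated with single compounds from the Selleckchem apoptosis library at 0.01, 0.1 and 1 µM. Cytotoxicity was read with CellTox Green (RFU, Ex 485/Em 520) at 24, 48 and 72 h and normalised to the 0.1% DMSO vehicle. Normalised RFU >= 2 was taken as a successful, cell-killing treatment.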

Row | SMILES | CellTox Green cytotoxicity fluorescence (0.01 µM, 24 h) | CellTox Green cytotoxicity fluorescence (0.01 µM, 48 h) | CellTox Green cytotoxicity fluorescence (0.01 µM, 72 h) | CellTox Green cytotoxicity fluorescence (0.1 µM, 24 h) | CellTox Green cytotoxicity fluorescence (0.1 µM, 48 h) | CellTox Green cytotoxicity fluorescence (0.1 µM, 72 h) | CellTox Green cytotoxicity fluorescence (1 µM, 24 h) | CellTox Green cytotoxicity fluorescence (1 µM, 48 h) | CellTox Green cytotoxicity fluorescence (1 µM, 72 h)
1 | CN[C@@H]1C[C@H]2O[C@@](C)([C@@H]1OC)n1c3ccccc3c3c4c(c5c6ccccc6n2c5c31)C(=O)NC4 [Staurosporine] | 0.985 | 1.41 | 1.83 | 1.01 | 1.48 | 1.96 | 1.36 | 2.34 (active) | 2.42 (active)
2 | CC1=C(O)C(=O)C=C2C1=CC=C1[C@@]2(C)CC[C@@]2(C)[C@@H]3C[C@](C)(C(=O)O)CC[C@]3(C)CC[C@]12C [Celastrol] | 0.931 | 0.955 | 0.964 | 0.966 | 0.976 | 1.01 | 1.29 | 1.96 | 2.21 (active)
3 | COc1cc([C@@H]2c3cc4c(cc3[C@H](O)[C@H]3COC(=O)[C@@H]23)OCO4)cc(OC)c1OC [Picropodophyllin] | 0.934 | 0.932 | 0.939 | 0.922 | 0.924 | 0.931 | 1.28 | 2.6 (active) | 3.18 (active)
4 | O=C(O)C(=O)c1cn(Cc2ccccc2)c2ccc(-c3ccc(OC(F)(F)F)cc3)cc12 [Tiplaxtinin] | 1.02 | 1.02 | 1.04 | 1.01 | 1.02 | 1.03 | 0.997 | 1.01 | 1
5 | O=c1[nH]c2ccccc2n1C1CCN(Cc2ccc(-c3[nH]c4cc5ncnc5cc4nc3-c3ccccc3)cc2)CC1 | 1 | 0.995 | 0.956 | 1 | 0.999 | 0.993 | 1.04 | 1.1 | 1.21

From the supplement of paper PMC7595190
